# Data as given in PubChem BioAssay (NCI).
# About 79,000 compounds went through this panel and 15% of them were active in at least one assay; those are over-represented in the sample as a whole. Values without a mark were called inactive. The source made the active and inactive calls. Cut-off read from the data, not from the text of the source: active = growth inhibition above about 70%; inactive = the rest.
# Assays:
# [1] = NCI Yeast Anticancer Drug Screen. Data for the rad50 strain (AID 155);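 note: 0% = growth of vehicle-only cultures of the same strain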; conditions: S. cerevisiae rad50 strain growth inhibition, hits give high values
# Outline: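 Readout: growth inhibition relative to vehicle-treated cultures. Compound exposure was carried out in a genetically defined yeast strain deficient in DNA damage repair.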
# [2] = NCI Yeast Anticancer Drug Screen. Data for the mec2-1 strain (AID 157); conditions: S. cerevisiae mec2-1 strain, hits give high values
# Outline: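 Cells of the genetically defined mec2-1 yeast strain are incubated with test compound. Inhibition of growth is calculated against vehicle-treated controls.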
# [3] = NCI Yeast Anticancer Drug Screen. Data for the sgs1 mgt1 strain (AID 161);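 note: 0% = growth of cultures given vehicle only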; conditions: S. cerevisiae sgs1 mgt1 strain, hits give high values
# Outline: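 Genetically altered yeast, compound exposure, growth inhibition relative to vehicle.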
# [4] = NCI Yeast Anticancer Drug Screen. Data for the cln2 rad14 strain (AID 165);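 note: 0% = growth equal to vehicle treated cultures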; conditions: S. cerevisiae cln2 rad14 strain, hits give high values
# Outline: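 The screen exposed genetically defined yeast (cln2 rad14) to test compounds and scored growth inhibition relative to vehicle-treated controls.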
# [5] = NCI Yeast Anticancer Drug Screen. Data for the bub3 strain (AID 167); conditions: S. cerevisiae bub3 mutant strain, hits give high values
# Outline: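 Readout: yeast growth inhibition, expressed relative to vehicle-only wells. The test organism is a mutant strain from a panel with lesions in DNA repair or checkpoint genes.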
# [6] = NCI Yeast Anticancer Drug Screen. Data for the mlh1 rad18 strain (AID 175); conditions: S. cerevisiae mlh1 rad18 strain growth inhibition, hits give high values
# Outline: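 Compound-treated yeast growth, normalised to vehicle controls. Strain bears defined DNA repair mutations.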
# [7] = at 5.0 µM (retest, dose inferred, filed as 0.5)
# [8] = at 50.0 µM (retest, dose inferred, filed as 5.0)
SMILES,"growth inhibition [1, 7]","growth inhibition [1, 8]",growth inhibition ([1]; at 50.0 µM),"growth inhibition [2, 7]","growth inhibition [2, 8]",growth inhibition ([2]; at 50.0 µM),"growth inhibition [3, 7]","growth inhibition [3, 8]",growth inhibition ([3]; at 50.0 µM),"growth inhibition [4, 7]","growth inhibition [4, 8]",growth inhibition ([4]; at 50.0 µM),"growth inhibition [5, 7]","growth inhibition [5, 8]",growth inhibition ([5]; at 50.0 µM),"growth inhibition [6, 7]","growth inhibition [6, 8]",growth inhibition ([6]; at 50.0 µM)
Nc1n[nH]c(=O)c2cccnc12,-1%,-13%,0.7%,2%,-12%,-7.95%,-1%,-13%,-10.2%,5%,-13%,17%,1%,-4%,12.9%,2%,-14%,3.25%
C=CCC1=C(C)C(OC(=O)/C=C/c2ccccc2Cl)CC1=O (stereo not given),17%,81% (active),86.2% (active),0%,88% (active),85.1% (active),13%,88% (active),72.2% (active),-6%,89% (active),69%,3%,90% (active),95.4% (active),8%,89% (active),84.3% (active)
Clc1ncccc1-n1cccc1/C=N\N=C/c1cccn1-c1cccnc1Cl,5%,98% (active),7.25%,5%,98% (active),6.3%,8%,94% (active),-10.6%,4%,93% (active),30.4%,6%,97% (active),-4.95%,-1%,99% (active),21.7%
Cc1ccnc2ccc3ccccc3c12,-142%,22%,-17.9%,-48%,-38%,-1%,-63%,-21%,20.4%,-62%,-49%,22.3%,-67%,-18%,31%,-138%,-55%,33.3%
O=C(C(/C=N\C(=S)Nc1ccccc1Cl)=C(/O)c1ccccc1)c1ccccc1,86% (active),99% (active),99.4% (active),81% (active),100% (active),99% (active),55%,99% (active),99.3% (active),95% (active),99% (active),98.4% (active),99% (active),99% (active),99.3% (active),90% (active),99% (active),99.1% (active)
COc1cc(C2C(C(=O)O)=C(C)Oc3cc4c(cc32)OCO4)cc(OC)c1OC (stereo not given),91% (active),90% (active),94.2% (active),70% (active),88% (active),92.8% (active),77% (active),93% (active),97% (active),82% (active),91% (active),88.8% (active),86% (active),87% (active),48.5%,68%,85% (active),97.8% (active)
CC(=O)Nc1ccc(-c2nnc(SCC(=O)Nc3ccc(Cl)cc3Cl)o2)cc1,1%,30%,89.4% (active),-4%,10%,97.4% (active),2%,8%,94.9% (active),8%,29%,86.4% (active),-3%,22%,97.7% (active),7%,28%,94.7% (active)
CN(C)c1ccc(/C=C/c2ccnc3ccccc23)cc1Cl,23%,95% (active),-10.1%,4%,97% (active),-4.1%,0%,97% (active),66.8%,-6%,94% (active),-12.6%,2%,97% (active),29.4%,-3%,95% (active),5.25%
COc1ccc2nc3cc(Cl)ccc3c(NCCC[N+](C)(C)CCCCCCCCCC[N+](C)(C)CCCNc3c4ccc(Cl)cc4nc4ccc(OC)cc34)c2c1,44%,98% (active),96% (active),22%,98% (active),88.3% (active),29%,98% (active),95.8% (active),24%,94% (active),55.8%,21%,98% (active),6.45%,41%,99% (active),96.2% (active)
Oc1c(Br)ccc2c(O)c(Br)ccc12,42%,93% (active),89.7% (active),51%,94% (active),91% (active),36%,98% (active),92.5% (active),57%,98% (active),90.5% (active),53%,97% (active),90.8% (active),31%,88% (active),89.4% (active)
